Conditions in all cases: mRNA level, 48 h; actives raise or lower the signal
Read-out in assay [1]: Bcl-2 (BAX) gene, BAX (gene 581)
In words: LTEA_HepaRG_BAX: Life Technologies and Expression Analysis (LTEA) Assay for Bcl-2 (BAX) gene using HepaRG (AID 2283470). In outline: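 Gene expression measured by Fluidigm qRT-PCR with three housekeeping genes for normalisation. HepaRG cells, plated 48 h beforehand, treated 48 h at up to 100 uM (8-point, half-log) in 0.5% DMSO. Bidirectional fitting versus DMSO.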

Read-out in assay [2]: adenosine kinase (ADK) gene, ADK (gene 132)
Put plainly: LTEA_HepaRG_ADK: Life Technologies and Expression Analysis (LTEA) Assay for adenosine kinase (ADK) gene using HepaRG (AID 2283471). In outline: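 Read-out is ADK transcript level measured by qRT-PCR and normalised to three housekeeping genes. Cells are human HepaRG, dosed for 48 h at up to 100 uM in 0.5% DMSO. Gain or loss of signal is fitted against DMSO controls.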

Read-out in assay [3]: Alpha-fetoprotein (AFP) gene, AFP (gene 174)
In words: LTEA_HepaRG_AFP: Life Technologies and Expression Analysis (LTEA) Assay for Alpha-fetoprotein (AFP) gene using HepaRG (AID 2283472). The method, boiled down:
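AFP transcript measured by TaqMan qRT-PCR with three housekeeping genes for normalization, after 48 h chemical treatment of HepaRG cells (top 100 uM, half-log steps, 0.5% DMSO). Gain or loss fitted against vehicle.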

Read-out in assay [4]: BCL2L11 (gene 10018)
In words: LTEA_HepaRG_BCL2L11: Life Technologies and Expression Analysis (LTEA) Assay for Bcl-2 (BCL2L11) gene using HepaRG (AID 2283473). In outline:
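Human hepatic HepaRG cultures are treated 48 h with test chemicals (maximum 100 uM, 0.5% DMSO vehicle). Expression of BCL2L11 is measured by qRT-PCR against ACTB, GAPDH and POLR2A, with activity in either direction scored relative to vehicle.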

Read-out in assay [5]: Apolipoprotein A-V (APOA5) gene, APOA5 (gene 116519)
Put plainly: LTEA_HepaRG_APOA5: Life Technologies and Expression Analysis (LTEA) Assay for Apolipoprotein A-V (APOA5) gene using HepaRG (AID 2283474). The method, boiled down:
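Concentration-response of APOA5 expression in HepaRG: eight half-log doses to 100 uM, 48 h, qRT-PCR normalized to ACTB/GAPDH/POLR2A, bidirectional fitting with 0.5% DMSO as baseline.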

Read-out in assay [6]: Apoptosis regulator Bcl-2 (Homo sapiens) (UniProt P10415)
In words: LTEA_HepaRG_BCL2: Life Technologies and Expression Analysis (LTEA) Assay for Bcl-2 gene using HepaRG (AID 2283475). In outline:
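qRT-PCR of BCL2 transcript, normalized to three housekeeping genes (ACTB, GAPDH, POLR2A), after 48 h chemical exposure of HepaRG cells; concentrations top 100 uM with half-log dilutions, 0.5% DMSO vehicle, duplicates; changes up or down fitted relative to vehicle.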

Read-out in assay [7]: Bcl-2 (BID) gene, BID (gene 637)
Put plainly: LTEA_HepaRG_BID: Life Technologies and Expression Analysis (LTEA) Assay for Bcl-2 (BID) gene using HepaRG (AID 2283476). The method, boiled down:
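Duplicate 48 h treatments of HepaRG cells in serum-free induction medium spanned 100 uM downward in half-log steps, 0.5% DMSO. Transcript change quantified by qRT-PCR against three housekeeping genes, fitted up or down versus DMSO.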

Read-out in assay [8]: Caspase-3 (Homo sapiens) (UniProt P42574)
In words: LTEA_HepaRG_CASP3: Life Technologies and Expression Analysis (LTEA) Assay for cysteine-aspartic acid protease (CASP3) using HepaRG (AID 2283477). In outline:
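Transcript-level assay: CASP3 mRNA in human HepaRG after 48 h treatment, eight half-log concentrations from 100 uM in 0.5% DMSO, quantified by qRT-PCR.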

Read-out in assay [9]: Cytochrome P450 (CYP24A1), CYP24A1 (gene 1591)
In words: LTEA_HepaRG_CYP24A1: Life Technologies and Expression Analysis (LTEA) Assay for Cytochrome P450 (CYP24A1) using HepaRG (AID 2283478). In outline:
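Gene expression of CYP24A1 by TaqMan qRT-PCR in HepaRG after 48 h treatment, highest concentration 100 uM; activity fitted in both directions relative to DMSO vehicle.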

Read-out in assay [10]: Cytochrome P450 (CYP1A2), CYP1A2 (gene 1544)
Put plainly: LTEA_HepaRG_CYP1A2: Life Technologies and Expression Analysis (LTEA) Assay for Cytochrome P450 (CYP1A2) using HepaRG (AID 2283479). The method, boiled down:
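In duplicate wells, HepaRG cultures maintained in 0.5% DMSO were treated 48 h across an 8-point, half-log series topping at 100 uM; phenobarbital (1 mM) served as induction control. Expression was read by qRT-PCR.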

Read-out in assay [11]: cysteine-aspartic acid protease (CASP8), CASP8 (gene 841)
In words: LTEA_HepaRG_CASP8: Life Technologies and Expression Analysis (LTEA) Assay for cysteine-aspartic acid protease (CASP8) using HepaRG (AID 2283480). The method, boiled down:
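Concentration-response in duplicate up to 100 uM (half-log steps, 0.5% DMSO) on differentiated HepaRG cultures for 48 h. Expression change of CASP8 mRNA is determined by TaqMan qRT-PCR with housekeeping-gene normalization.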

Read-out in assay [12]: Cytochrome P450 (CYP2B6), CYP2B6 (gene 1555)
Put plainly: LTEA_HepaRG_CYP2B6: Life Technologies and Expression Analysis (LTEA) Assay for Cytochrome P450 (CYP2B6) using HepaRG (AID 2283481). In outline:
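Human HepaRG, 48 h dosing, 0.5% DMSO vehicle, top dose 100 uM. CYP2B6 transcript by qRT-PCR, housekeeping-normalized, bidirectional curve fit.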

Read-out in assay [13]: Cytochrome P450 2C19 (Homo sapiens) (UniProt P33261)
Put plainly: LTEA_HepaRG_CYP2C19: Life Technologies and Expression Analysis (LTEA) Assay for CYP2C19 using HepaRG (AID 2283482). The method, boiled down: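 Endpoint: CYP2C19 mRNA change, bidirectional fit vs 0.5% DMSO. Cells: HepaRG, 48 h exposure, eight-point series topping at 100 uM. Quantitation: qRT-PCR normalized to ACTB, GAPDH, POLR2A.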

Read-out in assay [14]: CYP2C9 (gene 1559)
Put plainly: LTEA_HepaRG_CYP2C9: Life Technologies and Expression Analysis (LTEA) Assay for CYP2C9 using HepaRG (AID 2283484). The method, boiled down: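 Eight-point concentration-response (highest 100 uM, half-log dilutions) in HepaRG cells for 48 h; CYP2C9 expression by qRT-PCR normalized to ACTB, GAPDH, POLR2A. Bidirectional fit, DMSO baseline.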

Read-out in assay [15]: CYP2E1 (gene 1571)
In words: LTEA_HepaRG_CYP2E1: Life Technologies and Expression Analysis (LTEA) Assay for CYP2E1 using HepaRG (AID 2283485). The method, boiled down: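 CYP2E1 transcript measured by Fluidigm qRT-PCR against three housekeeping genes in human HepaRG cells treated 48 h (top 100 uM, half-log steps, 0.5% DMSO vehicle). Gain or loss fitted relative to DMSO baseline.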

Read-out in assay [16]: Cytochrome P450 3A4 (Homo sapiens) (UniProt P08684)
Put plainly: LTEA_HepaRG_CYP3A4: Life Technologies and Expression Analysis (LTEA) Assay for CYP3A4 using HepaRG (AID 2283487). In outline: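 HepaRG, 48 h exposure, 8-pt CRC from 100 uM (half-log), 0.5% DMSO, duplicates; serum-free induction medium. Readout: CYP3A4 mRNA, qRT-PCR, ACTB/GAPDH/POLR2A normalization. Bidirectional fit vs DMSO.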

Read-out in assay [17]: DNA damage-inducible transcript 3 (DDIT3), DDIT3 (gene 1649)
In words: LTEA_HepaRG_DDIT3: Life Technologies and Expression Analysis (LTEA) Assay for DNA damage-inducible transcript 3 (DDIT3) using HepaRG (AID 2283488). In outline: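 DDIT3 transcript was quantified by qRT-PCR with ACTB/GAPDH/POLR2A normalization after 48 h chemical treatment of differentiated HepaRG cells in 0.5% DMSO. Dosing was eight-point, half-log, top 100 uM, duplicate wells. Curves fitted bidirectionally versus DMSO.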

Read-out in assay [18]: Pro-epidermal growth factor (Homo sapiens) (UniProt P01133)
Put plainly: LTEA_HepaRG_EGF: Life Technologies and Expression Analysis (LTEA) Assay for Epidermal growth factor (EGF) using HepaRG (AID 2283489). In outline:
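Concentration-response mRNA assay: HepaRG cells dosed 48 h (max 100 uM, 0.5% DMSO), EGF measured by qRT-PCR and normalized to ACTB/GAPDH/POLR2A.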

Read-out in assay [19]: CYP2C8 (gene 1558)
Put plainly: LTEA_HepaRG_CYP2C8: Life Technologies and Expression Analysis (LTEA) Assay for CYP2C8 using HepaRG (AID 2283483). In outline:
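This is a transcriptional endpoint in HepaRG cultures: 48 h exposure, highest concentration 100 uM. CYP2C8 mRNA is quantified by TaqMan qRT-PCR.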

Read-out in assay [20]: CYP4A11 (gene 1579)
Put plainly: LTEA_HepaRG_CYP4A11: Life Technologies and Expression Analysis (LTEA) Assay for CYP4A11 using HepaRG (AID 2283486). In outline: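 Human hepatic HepaRG cultures receive duplicate 48 h exposures across a concentration-response series topping at 100 uM. Expression changes in CYP4A11 are measured by qRT-PCR relative to DMSO controls.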

Activity calls are given as the source filed them. Rule for the calls: active = hit-call score of the fitted dose curve at least 0.9, where 1 is the maximum; inactive = score below 0.9.

Cytochrome P450 3A4 (Homo sapiens), sequence (P08684 whole entry, looked up): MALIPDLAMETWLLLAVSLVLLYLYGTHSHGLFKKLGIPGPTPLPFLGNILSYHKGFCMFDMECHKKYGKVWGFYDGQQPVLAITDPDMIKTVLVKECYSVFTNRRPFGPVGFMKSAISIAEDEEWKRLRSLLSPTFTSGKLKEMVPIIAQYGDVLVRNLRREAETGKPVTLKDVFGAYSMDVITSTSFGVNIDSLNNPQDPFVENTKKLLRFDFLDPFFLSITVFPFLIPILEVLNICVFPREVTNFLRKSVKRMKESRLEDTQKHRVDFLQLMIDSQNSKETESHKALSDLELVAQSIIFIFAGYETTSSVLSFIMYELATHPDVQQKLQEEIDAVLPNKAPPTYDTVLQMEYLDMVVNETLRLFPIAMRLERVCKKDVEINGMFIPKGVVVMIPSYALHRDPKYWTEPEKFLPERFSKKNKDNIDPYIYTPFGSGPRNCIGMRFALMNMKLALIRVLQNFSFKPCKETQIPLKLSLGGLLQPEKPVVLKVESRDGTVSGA
Cytochrome P450 2C19 (Homo sapiens), sequence (P33261 whole entry, looked up): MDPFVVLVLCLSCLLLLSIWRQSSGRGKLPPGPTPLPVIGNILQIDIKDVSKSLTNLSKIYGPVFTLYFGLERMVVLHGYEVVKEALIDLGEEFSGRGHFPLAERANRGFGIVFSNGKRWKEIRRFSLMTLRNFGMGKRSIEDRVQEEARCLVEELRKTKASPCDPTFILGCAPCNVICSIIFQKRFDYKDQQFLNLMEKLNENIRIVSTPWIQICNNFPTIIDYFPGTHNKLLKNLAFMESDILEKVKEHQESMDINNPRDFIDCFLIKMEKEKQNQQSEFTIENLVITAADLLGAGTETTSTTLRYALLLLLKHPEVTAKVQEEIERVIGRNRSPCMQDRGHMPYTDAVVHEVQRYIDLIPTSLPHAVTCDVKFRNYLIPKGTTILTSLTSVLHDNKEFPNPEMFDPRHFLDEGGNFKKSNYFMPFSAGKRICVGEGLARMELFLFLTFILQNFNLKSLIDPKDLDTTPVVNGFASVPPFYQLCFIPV
Caspase-3 (Homo sapiens), sequence (P42574 whole entry, looked up): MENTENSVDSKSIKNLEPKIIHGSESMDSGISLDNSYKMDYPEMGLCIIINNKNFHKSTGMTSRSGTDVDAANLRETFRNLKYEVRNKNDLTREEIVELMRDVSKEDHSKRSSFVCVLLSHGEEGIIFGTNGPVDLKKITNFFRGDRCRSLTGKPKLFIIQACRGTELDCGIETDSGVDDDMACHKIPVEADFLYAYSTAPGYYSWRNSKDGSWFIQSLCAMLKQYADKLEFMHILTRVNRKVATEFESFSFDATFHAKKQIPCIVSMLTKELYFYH
Apoptosis regulator Bcl-2 (Homo sapiens), sequence (P10415 whole entry, looked up): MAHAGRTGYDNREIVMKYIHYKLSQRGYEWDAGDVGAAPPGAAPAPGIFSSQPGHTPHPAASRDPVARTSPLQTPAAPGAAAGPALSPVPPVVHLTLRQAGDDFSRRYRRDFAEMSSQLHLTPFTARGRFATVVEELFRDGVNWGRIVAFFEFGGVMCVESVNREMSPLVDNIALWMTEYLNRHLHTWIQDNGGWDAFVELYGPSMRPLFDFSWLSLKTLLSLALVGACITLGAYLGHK

One may read the AC50 as the concentration giving half of the maximal activity seen. On to `CCOP(=O)(OCC)Oc1nc(Cl)c(Cl)cc1Cl`, for which the result in assay [1], in assay [2], in assay [7], in assay [8], in assay [9] and in assay [10] was inactive. The compound was classed as inactive in [11], in [17] and in assay [18]. Besides, the AC50 was 75.9 µM (active) in assay [3]; 76.6 µM (active) in assay [4]; 83.8 µM (active) in [5]; 68.4 µM (active) in assay [6]; 83.6 µM (active) in [12]; 80.7 µM (active) in assay [13]. The AC50 is 93 µM (active) in [14], 76 µM (active) in assay [15] and 49.8 µM (active) in assay [16].

Take `CCCC(=NOCC)C1=C(O)CC(CC(C)SCC)CC1=O` (stereo not given): the compound was called inactive in [1], in assay [2], in assay [3], in assay [4], in [5] and in assay [6]. The outcome in assay [7], in assay [8], in [9], in assay [10], in assay [11] and in assay [14] was inactive. In addition, the compound was called inactive in assay [17] and in assay [18]. For the same compound, the AC50 was 46.2 µM (active) in assay [12], 29.6 µM (active) in assay [13], 50.2 µM (active) in assay [15] and 28.4 µM (active) in assay [16].

Regarding `CCCCOCN(C(=O)CCl)c1c(CC)cccc1CC`, the result in assay [1], in [2], in assay [3], in [4], in assay [5] and in assay [6] was inactive. Also, the compound was classed as inactive in assay [7], in [8], in assay [9], in [10], in assay [11] and in [14]. Besides, the call in assay [15], in [17] and in assay [18] was inactive. For the same compound, the AC50 in assay [12] is 40 µM (active); in [13], 50 µM (active); in assay [16], 27.7 µM (active).

`COC(=O)NC(=S)Nc1ccccc1NC(=S)NC(=O)OC`: the compound was called inactive in assay [1], in assay [2], in assay [3], in assay [4], in assay [5] and in [6]. The outcome in assay [7], in assay [8], in assay [9], in assay [11], in assay [19] and in assay [14] was inactive. Further, the call in [20], in assay [17] and in assay [18] was inactive. Also, the AC50 in assay [10] was 39 µM (active); in [12] it was 9.55 µM (active); in [13] it was 13.7 µM (active); in [15] it was 26.8 µM (active); in assay [16], 6.29 µM (active).

Take `N#Cc1c(Cl)cccc1Cl`: the result in assay [1], in [2], in [3], in assay [4], in assay [5] and in [6] was inactive. The result in assay [7], in assay [8], in assay [9], in assay [10], in [11] and in [13] was inactive. For the same compound, the compound was classed as inactive in [14], in assay [15], in assay [16], in assay [17] and in assay [18]. Further, the AC50 in [12] was 12.1 µM (active).

In the case of `Clc1nc(Cl)nc(Nc2ccccc2Cl)n1`, the call in [1], in [2], in [3], in assay [4], in assay [5] and in assay [6] was inactive. Also, the result in assay [7], in assay [8], in [9], in assay [11], in assay [14] and in assay [17] was inactive. Further, in assay [18], the compound was called inactive. Further, the half-maximal activity concentration (AC50) in assay [10] was 20.1 µM (active); in assay [12], 34.8 µM (active); in [13], 10.3 µM (active); in [15] it was 16.7 µM (active); in assay [16], 18.5 µM (active).

Regarding `CCOc1cc(C(C)(C)C)ccc1C1COC(c2c(F)cccc2F)=N1` (stereo not given), the compound was classed as inactive in assay [1], in [2], in [4], in assay [5], in [6] and in [7]. Besides, the outcome in [8], in assay [9], in assay [10], in [11], in [14] and in [18] was inactive. For the same compound, the AC50 is 25.7 µM (active) in assay [3]; 8.33 µM (active) in [12]; 8.34 µM (active) in [13]; 7.92 µM (active) in assay [19]; 18.7 µM (active) in assay [15]; 57.4 µM (active) in assay [20]. Also, the AC50 in [16] is 4.8 µM (active); in assay [17] it was 52.1 µM (active).

(Values after PubChem BioAssay (EPA / NIEHS).)
